The values that follow come from PubChem BioAssay (NCI).

Among the test systems are HCT-15 colon; HT29 colon; SNB-75 CNS; SNB-19 CNS; U251 CNS; PC-3 prostate; SK-MEL-5 melanoma; UACC-62 melanoma; LOX IMVI melanoma; SK-MEL-28 melanoma.
What all share (test): NCI-60 one-dose screen, 48 h (100 = growth as untreated, 0 = no growth, -100 = all killed)
Holding throughout (conditions): 10 µM unless noted

Compounds without any hit were thinned out: in the full panel of roughly 83,000, 20% have a hit.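 The test compound was applied at a single concentration to cells in 96-well plates for 48 hours, and percent growth was recorded.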 Unmarked numbers belong to inactive results. Active and inactive are the calls of the source. Rule for the calls: active = growth percent below 10; inactive = the rest.

As for `O=S(=O)(O)c1ccc(N/N=C/c2ccccc2Cl)cc1`, the growth in the assay on HCT-15 colon was 97%; with HT29 colon, 100%; with SNB-75 CNS, 94.6%; in the assay on SNB-19 CNS, 109%; in the assay with U251 CNS, 99.5%; in the assay with PC-3 prostate it was 99.2%. For the same molecule, the growth is 103% in the assay with SK-MEL-5 melanoma, 111% in the assay with UACC-62 melanoma, 128% in the assay with LOX IMVI melanoma and 111% with SK-MEL-28 melanoma.
`COc1cc(/C=C/C(=O)c2c(C)nc3ccccc3c2/C=C/c2ccc(C)cc2)cc(OC)c1OC`: the growth is -19.4% (active) in the assay on HCT-15 colon; 14% with HT29 colon; 22.7% in the assay with SNB-75 CNS; 40.1% in the assay with SNB-19 CNS; 20.9% in the assay on U251 CNS; 25.8% in the assay with PC-3 prostate. The growth with SK-MEL-5 melanoma is 26%; in the assay with UACC-62 melanoma it was 25.6%; in the assay with LOX IMVI melanoma it was -22.8% (active); with SK-MEL-28 melanoma, 20.3%.
Turning to `Cc1nn(-c2ccccc2)c(Cl)c1/C=C(/NC(=O)c1ccccc1)c1nc2ccccc2[nH]1`, the growth with HCT-15 colon was 94.1%; in the assay with HT29 colon, 75.3%; in the assay on SNB-75 CNS it was 96.9%; in the assay on SNB-19 CNS it was 101%; in the assay with U251 CNS it was 92.4%; in the assay on PC-3 prostate, 78%. For the same molecule, the growth in the assay on SK-MEL-5 melanoma was 107%; in the assay with UACC-62 melanoma, 75%; in the assay with LOX IMVI melanoma, 96.8%; in the assay with SK-MEL-28 melanoma, 83.6%.
`CC(C)Sc1nc(NNC(N)=S)c(C#N)c(-c2ccc(F)cc2)n1`: the growth with HCT-15 colon is 95.9%; with HT29 colon, 115%; with SNB-75 CNS it was 62.6%; in the assay on SNB-19 CNS it was 97%; with U251 CNS, 95%; in the assay on PC-3 prostate, 102%. Also, the growth in the assay on SK-MEL-5 melanoma was 93.3%; with UACC-62 melanoma, 91.1%; in the assay with LOX IMVI melanoma it was 98.6%; in the assay on SK-MEL-28 melanoma, 113%.
On to `Fc1ccc(CNc2c3ccccc3nc3ccccc23)cc1F`, for which the growth in the assay with HCT-15 colon is 18%; in the assay on HT29 colon it was 13.4%; with SNB-75 CNS, 66.2%; in the assay on SNB-19 CNS it was 32.9%; in the assay on U251 CNS, 30.3%; with PC-3 prostate, 35.7%. The growth with SK-MEL-5 melanoma is 66.2%; with UACC-62 melanoma, 60%; with LOX IMVI melanoma it was 12.5%; in the assay on SK-MEL-28 melanoma it was 82.4%.
For `COc1cccc(-c2nn(-c3ccccc3)cc2-c2ccnc(NCCCNC(=O)Nc3ccc(Cl)c(Cl)c3)c2)c1`, the growth with HCT-15 colon is 6.61% (active); in the assay with HT29 colon, -36.4% (active); with SNB-75 CNS, 25.4%; in the assay on SNB-19 CNS, 27.7%; in the assay on U251 CNS it was -15.5% (active); in the assay with PC-3 prostate, 6.51% (active). In addition, the growth with SK-MEL-5 melanoma was -26.4% (active); with UACC-62 melanoma, -29.7% (active); in the assay with LOX IMVI melanoma it was -92.1% (active); in the assay with SK-MEL-28 melanoma, -29.2% (active).
In the case of `CC1(C)CC(=O)CC2(C1)N=C(N)Nc1nc3ccccc3n12` (stereo not given), the growth with HCT-15 colon was 98.2%; with HT29 colon, 91.6%; in the assay with SNB-75 CNS it was 82.3%; in the assay on SNB-19 CNS, 99.2%; with U251 CNS it was 104%; in the assay with PC-3 prostate, 95.7%. The growth in the assay with SK-MEL-5 melanoma was 97.4%; with UACC-62 melanoma, 95.9%; in the assay on LOX IMVI melanoma, 94.9%; in the assay on SK-MEL-28 melanoma it was 101%.
For the molecule `CCOc1c(C#N)nnc2c(C#N)c(NC(=O)c3ccccc3)nn12`, the growth is 106% in the assay on HCT-15 colon; 106% with HT29 colon; 79.8% with SNB-75 CNS; 100% with SNB-19 CNS; 95.6% in the assay on U251 CNS; 100% with PC-3 prostate. Further, the growth with SK-MEL-5 melanoma is 99.4%; in the assay on UACC-62 melanoma, 101%; in the assay on LOX IMVI melanoma it was 95.5%; with SK-MEL-28 melanoma, 104%.
For `CCCCNC(=O)Oc1ccc2c(=O)c3sc4c(=O)c5ccccc5c(=O)c4c3c(=O)c2c1`, the growth with HCT-15 colon was -84% (active); in the assay with HT29 colon, -41.6% (active); in the assay with SNB-75 CNS, -98.3% (active); in the assay with SNB-19 CNS, -93.6% (active); in the assay on U251 CNS, -73% (active); in the assay on PC-3 prostate, -15.5% (active). For the same molecule, the growth in the assay with SK-MEL-5 melanoma is -96.9% (active); in the assay on UACC-62 melanoma it was -75% (active); with LOX IMVI melanoma it was -72.9% (active); with SK-MEL-28 melanoma it was -73.3% (active).
Turning to `Cc1ccc(C(=O)CSc2nc(-c3ccc(Br)cc3)c(C#N)c(=O)[nH]2)cc1`, the growth in the assay on HCT-15 colon was 105%; with HT29 colon it was 93.9%; in the assay with SNB-75 CNS it was 64.5%; in the assay on SNB-19 CNS, 96.7%; in the assay on U251 CNS, 105%; in the assay with PC-3 prostate it was 90.9%. The growth in the assay on SK-MEL-5 melanoma is 97.2%; in the assay on UACC-62 melanoma, 97.1%; in the assay with LOX IMVI melanoma it was 98%; in the assay on SK-MEL-28 melanoma it was 101%.
`Cc1ccc(-c2cc(-c3cccnc3)[nH]c(=O)c2C#N)cc1`: the growth is 103% in the assay on HCT-15 colon; 107% with HT29 colon; 85.2% in the assay with SNB-75 CNS; 97% in the assay with SNB-19 CNS; 101% with U251 CNS; 110% with PC-3 prostate. Moreover, the growth in the assay on SK-MEL-5 melanoma was 105%; in the assay with UACC-62 melanoma it was 96.9%; in the assay on LOX IMVI melanoma, 96.9%; with SK-MEL-28 melanoma, 109%.
Take `CCN(CC)CCCCCCNc1cc(OC)c(Cl)c2cccnc12`: the growth was 78.4% with HCT-15 colon; 16.2% with HT29 colon; 63.5% in the assay on SNB-75 CNS; 96.4% with SNB-19 CNS; 74.4% in the assay with U251 CNS; 64.9% in the assay on PC-3 prostate. The growth was 68.7% in the assay with SK-MEL-5 melanoma, -30.6% (active) in the assay with UACC-62 melanoma, 55.7% in the assay with LOX IMVI melanoma and 64.6% in the assay with SK-MEL-28 melanoma.
Regarding `COc1cccc(-c2nc3sccn3c2-c2ccnc(NCCNS(=O)(=O)c3ccc(C(F)(F)F)cc3)c2)c1`, the growth in the assay on HCT-15 colon was 33%; in the assay on HT29 colon, 35.7%; with SNB-75 CNS, 38.1%; in the assay on SNB-19 CNS, 56.5%; with U251 CNS it was 42.1%; in the assay with PC-3 prostate it was 16.8%. Besides, the growth is 14.9% in the assay on SK-MEL-5 melanoma, 38.9% in the assay with UACC-62 melanoma, 46.3% in the assay with LOX IMVI melanoma and 57.8% in the assay on SK-MEL-28 melanoma.
